Source: PubChem BioAssay
In the library only some 3.4% were active in any assay of this set; here they are far more common.
TWEAK Fn14 block: inhibitors of TWEAK-Fn14 interaction signaling; TWEAK-stimulated Fn14 reporter cells, luciferase luminescence, 8 h; inhibition, % at 10 µM; 360,000 tested, 2% active; AID 1159606; in the data active = inhibition above about 50%
HIF-2a inh: blocks HIF-2a reporter activity. 786-0 RCC cells HIF-2a reporter, luciferase luminescence, overnight. inhibition, % at 18.8 µM. 360,000 tested, 0.72% active;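 active = inhibition of the luminescence signal of 40% or more relative to plate controls, in a single-dose primary screen at 18.75 µM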
TRPM1 prom inh: reduces MITF-dependent TRPM1 promoter luciferase signal; 330,000 tested, 0.83% active; inhibition, % at 12.5 µM; SK-MEL-5 TRPM1 promoter luciferase, 24 h;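 active = mean inhibition across replicates of 60% or more, whatever share of single replicates reaches that level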
Shn3 inh set2: inhibitors of Schnurri-3 3'UTR reporter in osteoblasts; AID 588674; Clone20 osteoblast Shn3 3'UTR firefly luciferase, 24 h; 360,000 tested, 0.52% active; inhibition, % at 12.5 µM;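 active = mean inhibition of at least 75% with every replicate also reaching 75%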;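 note: 0% = median of neutral control wells and 100% = pilot-screen positive control compound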
EBV LMP1 NFkB: reduces LMP1-driven NF-kappaB luciferase signal; 350,000 tested, 0.69% active; LMP1-induced NF-kappaB luciferase reporter cells, luminescence; inhibition, % at 12.5 µM; AID 504558; in the data active = inhibition above about 41%;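 note: 0% = neutral control wells and 100% = reference inhibitor control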
TROY NFkB inh: blocks TROY-dependent signaling in reporter cells; Q293 LMP1-TROYcd NF-kB luciferase reporter, 4 h; inhibition, % at 10 µM; 360,000 tested, 0.98% active;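 active = compounds whose plate-normalised and pattern-corrected inhibition of the luciferase reporter signal at the single screening dose is 50% or more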
* = called active by the depositor; ? = inconclusive; / = no result given; ! = a repeat was not active.

SMILES	TWEAK Fn14 block	HIF-2a inh	TRPM1 prom inh	Shn3 inh set2	EBV LMP1 NFkB	TROY NFkB inh
CCCC/C=C1/CCC(CN(C)C)C1=O (stereo not drawn)	19	-5	75*	1	-2	-2
CN(C)S(=O)(=O)Oc1cccc(C(=O)Nc2ccc(Cl)c(Cl)c2)c1	80*	-276	-32	43	-19	47
CCOC(=O)/C(C#N)=C\c1cccnc1	-1	19	-3	-12	-7	-6
CC1(c2ccc(OC(F)F)cc2)NC(=O)N(CC(=O)Nc2cccc(F)c2)C1=O (stereo not drawn)	-8	-5	-6	-5	-13	3
O=C(CSc1nc(C(F)(F)F)cc(=O)[nH]1)Nc1ccc2c(c1)OCCO2	27	8	1	7	3	14
CC(=O)c1cccc(NC(=O)c2cccc3c(-c4cccc(C(N)=O)c4)coc23)c1	83*	-173	/	-2	/	64*
Cc1nc(SCc2nc3cc(Cl)c(F)cc3[nH]2)c2oc3ccccc3c2n1	53*	-1	14	24	19	6
COc1cc(NC(=O)c2cnc(N)o2)cc(C(=O)Nc2cccc(C(F)(F)F)c2)c1	57*!	-67	34	32	26	25
O=C(COc1ccc(Br)cc1Br)NC(=S)N1CCCc2ccccc21	64*	-44	2	-13	-4	43
Cc1c(C=O)c2ccccn2c1C(=O)c1ccccc1Cl	0	25	7	5	53*	2
Nc1ncnc2c1ncn2[C@@H]1O[C@H](C(=O)N[C@H]2c3ccccc3C[C@H]2O)[C@@H](O)[C@H]1O	-18	5	/	0	/	7
O=C(Cc1ccccc1)NCC(=O)N/N=C/c1ccc([N+](=O)[O-])s1	0	6	83*	-11	0	-2
COC(=O)N1C(=O)[C@](c2ccc(Cl)cc2)(C(C)C)N1C(=O)OC	38	23	19	50	2	6
COC(C)(C)[C@@H](O)COc1c2ccoc2cc2oc(=O)ccc12	-2	9	-10	-15	-8	-15
CCOC(=O)c1cc2c(OC)c(OC)ccc2c2[nH]cc(C#N)c(=O)c12	-19	6	/	2	0	-10
C=CCNC(=O)CN(Cc1ccccc1)S(=O)(=O)c1ccccc1	12	14	6	-13	-14	9
CC1(C)CC(=O)c2cc(C(=O)NNc3ccccc3)c(=O)n(-c3ccccc3)c2C1	-11	18	-2	-18	-23	-4
Cc1ccc2cc(CN(Cc3ccco3)S(=O)(=O)c3c(C)ccc4nsnc34)c(=O)[nH]c2c1	23	0	6	2	-1	8
CSc1nc(N)nc2c1ncn2CC(=O)N1CCN(Cc2c(C)cc(C)cc2C)CC1	2	15	29	89*	38	16
CCNC(=O)c1ccc(=O)n(Cc2ccc(Cl)cc2Cl)c1	3	17	4	15	-3	-7
COCC(C)Nc1ncnc2c1cnn2-c1ccc(Cl)cc1 (stereo not drawn)	57*	-156	-68	-46	-14	40
NC(=O)NC(=O)CSc1nc2sc(-c3ccccc3)cc2c(=O)n1-c1ccccc1	58*	-26	-3	19	10	13
CN(C)C(=S)c1ccccc1	-2	22	-17	16	5	-2
O=C(CCCN1C(=O)/C(=C\c2ccccc2)SC1=S)Nc1ccc(C(=O)O)cc1	11	-2	6	15	0	-23
O=C(N/N=C\c1c(O)ccc2ccccc12)c1cncc(Br)c1	-3	-10	43	87*	38	19
SMILES	TWEAK Fn14 block	HIF-2a inh	TRPM1 prom inh	Shn3 inh set2	EBV LMP1 NFkB	TROY NFkB inh
O=C(NNC(=O)c1ccc([N+](=O)[O-])o1)c1ccccc1	6	-6	28	4	0	0
CC(C)Oc1ccc(/C=N/NC(=O)c2ccc(N(Cc3ccccc3)S(C)(=O)=O)cc2)cc1	-1	-31	-15	8	-9	-26
CCC(C)c1ccc(NC(=O)c2ccco2)cc1 (stereo not drawn)	66*	-36	7	7	12	23
CC(Nc1ccccc1CO)C(=O)Nc1cccc(Cl)c1Cl (stereo not drawn)	23	35	15	3	68*	40
Cc1nn2cc(-c3ccc(-c4ccccc4)cc3)nc2s1	36	-207	-39	0	-7	/
COc1cccc(C=Nc2ccc(N3CCOCC3)cc2)c1O	7	11	0	9	1	11
Cc1cccc(C)c1N1C(=O)c2ccccc2NC(=O)C1C(=O)NCCc1ccccc1 (stereo not drawn)	/	-1	/	/	/	/
COc1ccc(C(=O)Nc2nnc(Cc3ccc(OC)c(OC)c3)s2)c(OC)c1	82*	-195	-23	-19	-6	-15
O=C(CNC(=O)c1cc(Cl)nc2ccccc12)Nc1ccccc1Br	0	17	5	-16	2	3
CC(C)Cc1ccc(-c2cc3nc(NCC4CC4)ccn3n2)cc1	-31	-267	/	-35	/	-19
O=C(Cn1ccc2ccccc2c1=O)NCC(=O)N1CCN(c2ccc(F)cc2)CC1	11	11	13	1	-3	-2
CC(C)(C)C(=O)NC(=S)NNC(=O)c1ccc(-c2ccccc2)cc1	-43	-12	?	94*	34	10
O=C(N/N=C/c1c(O)ccc2ccccc12)c1cccnc1	-5	-10	49	85	51*	1
Cc1cc(C)nc(SCc2ccc(C(=O)N/N=C/c3ccncc3)cc2)n1	13	15	5	9	5	-2
O=C(O)c1ccc(NS(=O)(=O)Cc2ccc(Cl)c(Cl)c2)cc1	-2	2	1	29	-9	-9
C[C@H](CO)N1C[C@H](C)[C@H](CN(C)S(=O)(=O)c2ccc(Cl)cc2)OCc2cnnn2CCCC1=O	-4	0	/	-8	-3	-11
O=C(/C=C/c1cccc([N+](=O)[O-])c1)c1cccs1	4	-3	80*	10	19	20
COC(=O)c1cn(NC(=O)C2CCC(C)CC2)c(=O)c2ccccc12 (stereo not drawn)	-4	2	1	1	15	2
O=C(Nc1cccc(-c2ccc(N3CCOCC3)nn2)c1)c1ccccc1	-34	-246	-80	-64	-18	-70
C/C(=N\NC(=O)c1cc2ccccc2cc1O)c1cccs1	53*	-27	1	-22	28	-8
COc1ccccc1C(=O)N/C(=C\c1cn(S(=O)(=O)N(C)C)c2ccccc12)C(=O)N1CCN(C)CC1	-33	23	/	4	-7	5
COc1ccc(C(=O)Nc2c(-c3ccccc3)nc3ccccn23)c(OC)c1	56*	20	-5	-13	7	12
COc1cc(N=c2c([N+](=O)[O-])nn(-c3ccc4c(c3)OCCO4)n2O)cc(OC)c1	41	-88	-17	8	6	53*
N=c1c[n+](N2CCOCC2)[n-]o1	72*	-11	1	10	3	15
Cc1ccc([C@H]2C(C(=O)O)=CC[C@@H](c3ccc(Cl)c(Cl)c3)N2S(=O)(=O)c2ccc(C)cc2)cc1	10	1	6	-1	-2	57*
